Screens (PubChem BioAssay)
Hits are enriched below; roughly 2.4% of the tested compounds scored in any of these assays.
D2 PAM-1 = HTS Assay for Positive Allosteric Modulators of the Human D2 Dopamine Receptor: Primary Screen for Potentiators. potentiation, % at 10 µM. D(2) dopamine receptor (Homo sapiens), P14416. 340,000 compounds, 0.34% hits. HEK293 T-REx D2, calcium flux, EC20 dopamine potentiation;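 active means potentiation over 3 SD above the plate norm, cut at about 30% in these data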; further: 0% is about no effect
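Potentiation of an EC20 dopamine calcium response is measured in a force-coupled, tetracycline-inducible Hek293 Trex D2 line. Compound-only kinetic reads over 180 s flag agonists before dopamine addition.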
D2 antagonist = HTS Assay for Allosteric Antagonists of the Human D2 Dopamine Receptor: Primary Screen for Antagonists | D(2) dopamine receptor (Homo sapiens), P14416 | HEK293 TREx D2 cells, calcium flux, dopamine EC80 | inhibition, % at 10 µM | 340,000 compounds, 2% hits; in the data active means inhibition above about 30%; inactive means below that, where a call was filed; further: 0% is about no effect
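Inhibition of EC80 dopamine-driven calcium flux, recorded kinetically, defines activity here; cells are a tetracycline-induced HEK293 T-REx line expressing force-coupled D2.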
D2 ag-1 = Beta-Arrestin HTS for Positive Allosteric Modulators of the Human D2 Dopamine Receptor: Agonists; D(2) dopamine receptor (Homo sapiens), P14416; activation, % (test concentration not listed); DiscoveRx PathHunter D2 beta-arrestin, luminescence, 90 min; 100% = 57 uM dopamine signal; 360,000 compounds, 0.084% hits; AID 624465, 2012; in the data active means activation above about 40%; inconclusive means between about 15% and that limit
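DiscoveRx PathHunter D2 beta-arrestin cells (2,100/well) attached overnight, then compound-stimulated 90 min at 37 C in HBSS/10 mM HEPES/0.1% Tween-20 buffer; beta-galactosidase complementation read by luminescence after 1 h at ambient temperature. Dopamine 57 uM final (EC100) as control.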
D2 ag-2 = HTS Assay for Allosteric Agonists of the Human D2 Dopamine Receptor: Primary Screen for Agonists; HEK293 T-REx D2 cells, calcium flux agonist mode; activation, % at 2 µM; 340,000 compounds, 0.53% hits;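 active means activation over 3 SD above normal in the single-dose calcium agonist read, cut at about 30% in these data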; further: 0% is about no effect
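Calcium-flux readout, 1 cycle/sec over 180 s following compound pin transfer, in inducible HEK293 Trex D2 cells (force-coupled); dopamine controls included. Positive calcium responses during this window marked compounds as potential agonists.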
D2 PAM-2 = Beta-Arrestin HTS for Positive Allosteric Modulators of the Human D2 Dopamine Receptor: Potentiators; potentiation, % (no concentration beside the values); D(2) dopamine receptor (Homo sapiens), P14416; DiscoveRx D2 beta-arrestin cells, luminescence, 90 min; 100% = 57 uM dopamine signal; AID 624464, 2012; 360,000 compounds, 0.23% hits; in the data active means potentiation above about 50%; inconclusive means mostly about 30% to 49%
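D2 cells co-treated with compound plus 50 nM dopamine (EC20) for 90 min at 37 deg C to detect potentiation. Beta-arrestin recruitment was read as enzyme-fragment luminescence after 1 h at ambient temperature. Full response was set by 57 uM dopamine.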
D3 arrestin ag = qHTS of D3 Dopamine Receptor Agonist: D3 Dopamine Receptor B-arrestin Agonist Confirmatory Assay | shares compounds with D2 ag-2 | DiscoveRx D3 beta-arrestin cells, luminescence, 90 min | Potency, µM (series often up to 76.9 µM), inactives show at the top dose activation, usual class: activators | 2,300 compounds, 4% hits | AID 720506, 2013;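 further: potency means the concentration at half of the fitted maximal effect; 100% = dopamine control response; nearly all actives have a fitted effect of over 70% in size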
Target sequence (P35462 whole entry, looked up): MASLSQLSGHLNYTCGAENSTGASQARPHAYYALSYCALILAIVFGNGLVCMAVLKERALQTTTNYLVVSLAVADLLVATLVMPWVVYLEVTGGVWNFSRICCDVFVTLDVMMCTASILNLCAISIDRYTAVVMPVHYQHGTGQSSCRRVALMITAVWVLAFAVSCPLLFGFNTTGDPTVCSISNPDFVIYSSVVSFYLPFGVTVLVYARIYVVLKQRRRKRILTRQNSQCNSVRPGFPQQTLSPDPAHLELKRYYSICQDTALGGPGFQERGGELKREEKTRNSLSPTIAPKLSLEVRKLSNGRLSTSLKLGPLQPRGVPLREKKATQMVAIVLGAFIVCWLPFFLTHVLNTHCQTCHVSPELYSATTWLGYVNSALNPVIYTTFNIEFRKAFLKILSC
D2 ag-3 = qHTS of D3 Dopamine Receptor Agonist: D2 Dopamine Receptor B-arrestin Agonist Counterscreen | AID 720507, 2013 | DiscoveRx PathHunter D2 beta-arrestin, luminescence, 90 min; response scale: percent relative to full dopamine signal | 2,300 compounds, 5.9% hits | shares compounds with D2 ag-2 | Potency, µM (top dose mostly 76.9 µM), without a hit: top-dose activation, hits mostly activators; further: potency means the concentration at half of the fitted maximal effect; % of control where 0% means no effect; nearly all actives have a fitted effect of over 70% in size
* marks the source's active call; other numbers are inactive results; ? = inconclusive; . = no result given. Unless noted, the call rests on the fitted dose curve; in most records, active means well fitted activation curve with a large enough effect; inconclusive means small, poorly fitted or top-dose-only effect; inactive means flat fitted curve, though single readings scatter.

SMILES	D2 PAM-1	D2 antagonist	D2 ag-1	D2 ag-2	D2 PAM-2	D3 arrestin ag	D2 ag-3
CCc1ccc2c(CN3CCC(C(=O)OC)CC3)cc(=O)oc2c1	-42	106*	66*	106*	21	4µM*	8.9µM*
COc1ccc(NC(=O)CCN2CCN(c3ccc(F)cc3)CC2)cc1	-29	77*	2	65*	-15	12%	8%
COc1ccc(N=C2NC(=O)S/C2=C\c2ccc(N(C)C)cc2)cc1	-20	-15	-5	14	-47	-25%	-13%
Cc1cc(N/N=C/c2ccccc2O)nc(-c2ccccc2O)n1	2	4	-2	-1	-19	.	.
O=C1N=C(N2CCOCC2)S/C1=C\c1ccc(-c2ccccc2Cl)o1	-16	-8	8	42*	-9	0%	?
Nc1c(C(=O)c2cccs2)oc2ccccc12	-6	-10	-2	0	-6	.	.
Cc1ccc(-c2c(C(=O)N/N=C/c3ccoc3)nnn2-c2nonc2N)cc1	11	10	-2	1	-2	-9%	-4%
CCCc1ccc(OCC(O)CN2CCN(c3ccccc3)CC2)cc1 (configuration not stated)	-26	69*	?	62*	-7	-6%	?
O=C(O)C1C2C=CC(C3CC23)C1C(=O)NCCc1ccccc1 (configuration not stated)	-23	5	-1	32*	-11	12%	15%
O=C(N/N=C/c1c(O)ccc2ccccc12)c1cccnc1	4	-12	-3	8	-2	.	.
C/C(=C\c1ccccc1)CN1CCN(c2ccccc2F)CC1	-29	67*	11	18	-10	-14%	9%
COCCOCC(O)CN1CCN(c2ccccc2)CC1 (configuration not stated)	-30	59*	9	84*	-24	22%	15%
COc1cc2[nH]c(=O)n(CCCC(=O)NCc3ccc(Cl)cc3)c(=O)c2cc1OC	-5	.	.	0	.	.	.
Nc1ccc(C(=O)N/N=C\c2ccc(OC(=O)c3ccccc3Cl)cc2)cc1	11	33*	-2	1	-24	3%	1%
CCOc1cccc(-c2c(C(=O)N/N=C/c3ccsc3)nnn2-c2nonc2N)c1	26	23	0	9	0	2%	-3%
CCCC(=O)C1=C(c2cccc(OC)c2)N(C(=O)CCC)n2c(C)nnc2S1	-5	.	.	0	.	.	.
Nc1nonc1-n1nnc(C(=O)N/N=C/c2cccs2)c1-c1ccc2c(c1)OCO2	18	7	-2	20	10	-6%	0%
O=C(CCC1CCCC1)N1CCC(N2CCN(c3ccccc3)CC2)CC1	-23	77*	0	53*	-22	1%	12%
CCOc1ccc(-c2nnc3n2N=C(c2ccc(OC)cc2)CS3)cc1	9	19	1	1	-2	.	.
O=C(c1cc2ccccc2o1)N1CC=C(c2ccccc2)CC1	-16	46*	-20	58*	-12	12%	7%
CCCCCCCC/C=C\CCCCCCCC(=O)NCCc1ccc(O)c(O)c1	7	57*	100*	39*	?	4µM*	16µM*
